High-throughput results as filed in PubChem.
MITF inh = inhibitors of human MITF; AID 1259374; actives 0.91% (n = 650,000); O75030; AlphaScreen MITF homodimerization, bead proximity signal; inhibition, % at 2.6 µM; in the data active means inhibition above about 50%
TEAD-YAP inh = TEAD-YAP interaction inhibition | HEK-TIYL cells, TEAD-Gal4/YAP UAS-luciferase luminescence | inhibition, % at 9.12 µM | actives 1.4% (n = 640,000) | AID 1259422; in the data active means inhibition above about 32%
FBW7 activator = human FBW7 E3 ligase activation, primary screen; AID 1259310; Q969H0; actives 0.13% (n = 650,000); AlphaScreen FBW7–phospho-cyclin E peptide binding, activator screen; normalized activity (activation), % at 26.1 µM; in the data active means normalized activity above about 1.9%;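 further: purified mutant Fbw7 with reduced substrate affinity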
GPR151 activ = activates the human receptor GPR151. Q8TDV0. PathHunter beta-arrestin GPR151 cells, luminescence. activation, % at 11.2 µM. actives 1% (n = 650,000); in the data active means activation above about 4.9%
Target sequence (Q8TDV0 whole entry, looked up): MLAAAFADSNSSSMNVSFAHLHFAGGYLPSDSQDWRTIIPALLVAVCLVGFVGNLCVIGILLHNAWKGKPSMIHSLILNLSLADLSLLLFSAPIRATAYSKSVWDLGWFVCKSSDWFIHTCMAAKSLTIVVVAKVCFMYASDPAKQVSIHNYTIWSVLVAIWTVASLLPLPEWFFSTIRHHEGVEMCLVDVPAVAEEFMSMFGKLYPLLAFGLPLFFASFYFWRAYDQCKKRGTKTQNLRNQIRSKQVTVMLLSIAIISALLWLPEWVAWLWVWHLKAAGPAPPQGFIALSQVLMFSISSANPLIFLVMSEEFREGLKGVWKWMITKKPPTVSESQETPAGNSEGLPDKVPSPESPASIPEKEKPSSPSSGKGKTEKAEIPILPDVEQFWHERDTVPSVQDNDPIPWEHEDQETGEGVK
Large screens that a line does not name were inactive. This is a sample that favours compounds with a hit; in the whole collection about 3.4% have one here.

CC(=O)OC1c2ccccc2NC(c2ccccc2)C1(C)C (stereo not given)	none
CCOc1cc(C=O)ccc1OCc1ccc(C(=O)OC)o1	none
Cc1c(C(=O)NCc2ccc(F)cc2)sc2ncn(CC(=O)Nc3cccc(C(F)(F)F)c3)c(=O)c12	none
COc1ccc(/C(C)=N/Nc2ccc([N+](=O)[O-])cc2S(=O)(=O)N2CCOCC2)cc1	none
CNC(=O)c1ccc2cnc(Nc3ccc(-n4cnc(N5CCOCC5)n4)cc3)nc2c1	TEAD-YAP inh 55
O=C(Nc1ccc(-c2ncnc3[nH]ccc23)cc1)C1COc2ccccc2O1 (stereo not given)	TEAD-YAP inh 52
CN(C(=O)c1cc(-c2cccc(O)c2)on1)c1ccccc1	TEAD-YAP inh 48
COCCN1C(=O)C(C)Sc2ccc(C#N)cc21 (stereo not given)	none
O=C(O)c1ccc(C2Nc3ccc([N+](=O)[O-])cc3C3C=CCC32)cc1 (stereo not given)	MITF inh 76
CCC(=O)NCCc1c[nH]c2ccc(OC)cc12	none
COc1cc([N+](=O)[O-])cc(/C=N/NC(=O)c2ccc(F)cc2)c1O	MITF inh 63, TEAD-YAP inh 54
COc1ccc(-n2nnnc2SCc2ccc(Cl)cc2)cc1	TEAD-YAP inh 53
O=C(Nc1cccc(-c2nc3ccccc3[nH]2)c1)c1cc(=O)c2ccccc2o1	TEAD-YAP inh 41.3
O=C(O)C1CCCCC1C(=O)Nc1nncs1 (stereo not given)	none
O=C(NC1CC1)c1ccc(-c2nc(NCCCN3CCCC3=O)c3ncn(-c4ccsc4)c3n2)cc1	TEAD-YAP inh 42
O=c1cc(-c2cc(O)c(O)c([C@@H]3O[C@H](CO)[C@@H](O)[C@H](O)[C@H]3O)c2)oc2cc(O[C@@H]3O[C@H](CO)[C@@H](O)[C@H](O)[C@H]3O)cc(O)c12	none
COc1ccc(CCNC(=O)c2sc3ncnc(N4CCN(c5ccccc5OC)CC4)c3c2C)cc1OC	none
Cc1ccc(/C=C2/SC(=S)N(CCCCCC(=O)O)C2=O)o1	TEAD-YAP inh 39
CCOC(=O)c1ccc2c(c1)C1C=CCC1C(C(=O)O)N2 (stereo not given)	MITF inh 76
COc1ccc(C(=O)N/N=C(\C)CC(=O)Nc2cccnc2)cc1OC	TEAD-YAP inh 34
c1ccc(-c2nnc3ccc(SCc4cccnc4)nn23)cc1	none
O=C(NC1CCN(Cc2ccccc2)CC1)c1ccc2cncc(-c3ccccc3)c2n1	TEAD-YAP inh 65
CCOC(=O)c1ccoc1CN1CCN(c2cccc(C)c2C)CC1	none
COc1ccc2cc3c(N)nn(C(=O)c4cccnc4)c3nc2c1	TEAD-YAP inh 32
COc1cc(OC)cc(C2=NC3(CCC(C)CC3)NC2=O)c1 (stereo not given)	FBW7 activator 4.2
CCOC(=O)CNC(=O)c1sc2cc(C)ccc2c1Cl	none
COc1cc(C)ccc1OCCCOc1ccccc1C(=O)O	TEAD-YAP inh 37.1
Cc1ccc(NC(=O)Cc2nn(C)c(=O)c3ccccc23)cc1	TEAD-YAP inh 42
Oc1ccccc1/C=N\Nc1nc2ccccc2o1	TEAD-YAP inh 52
CCOC(=O)c1ccc(OCC2c3cc(OC)c(OC)cc3CCN2C(=O)COc2ccccc2)cc1 (stereo not given)	none
CC(C)(C)c1ccc(-c2nc(-c3ccccc3)no2)cc1	TEAD-YAP inh 77
Cc1cc(NS(=O)(=O)c2ccc(Cl)cc2)nn1CC(=O)NCc1ccco1	none
O=C(CSc1nc2ccccc2c(=O)n1Cc1ccc2c(c1)OCO2)Nc1ccccc1C(F)(F)F	none
CC(=O)C1=C(O)C(=O)N(c2nc3ccccc3s2)C1c1ccc(Cl)cc1Cl (stereo not given)	TEAD-YAP inh 66
N#Cc1c(-c2ccccc2)cc(-c2ccccc2)nc1SCc1ccc(Cl)c(Cl)c1	none
CCC(Sc1nc2n[nH]c(C)c2c(=N)n1-c1cccc(C)c1)C(=O)N(CC)CC (stereo not given)	TEAD-YAP inh 39
O=C(COc1ccccc1Cl)N/N=C/c1ccc(F)cc1	none
Cn1nccc1-c1ccc2cnc(Nc3ccc(-n4cnc(N5CCOCC5)n4)cc3)nc2c1	none
Oc1cccc(-c2cnc3ccc(NC4CCOCC4)nn23)c1	TEAD-YAP inh 33, FBW7 activator 2.2
CC1=C(C#N)C(c2cc(Cl)ccc2OC(F)F)C(C#N)=C(C)N1	TEAD-YAP inh 44.1
CCOC(=O)c1[nH]c2c(c1C)C(=O)CC(c1ccccc1)C2 (stereo not given)	TEAD-YAP inh 47
Cc1ccc(-n2c(-c3ccncc3)n[nH]c2=S)cc1	none
O=C1/C(=C/c2ccc(O)cc2)C(CSc2ccc(Cl)cc2)=NN1c1ccccc1	none
CC(=O)Nc1cc(C)nn1-c1nc2ccccc2[nH]1	none
COc1ccc(C2(C(=O)Nc3ccccc3C)CCOCC2)cc1OC	none
C=C(C)CSc1nc2ccccc2c(=O)n1C	none
CCC(=O)N/N=C(\C)CC(=O)Nc1ccc2c(c1)OCCO2	none
CCC(C)c1ccc(NC(=O)CN(C)S(=O)(=O)c2ccccc2)cc1 (stereo not given)	none
O=C(NCCCc1ccncc1)C1CC12CCN(C(=O)Cc1cccc3ccccc13)CC2 (stereo not given)	none
O=C1NC(=S)S/C1=C/c1ccc([N+](=O)[O-])o1	MITF inh 74
CC1CCC(C(C)C)C(OC(=O)Cn2c(-c3ccc(F)cc3)[n+](C)c3ccccc32)C1 (stereo not given)	TEAD-YAP inh 40
O=C(NCc1ccc(Cl)cc1Cl)Nc1ccccc1	none
O=C(CSc1nnc(NC(=O)c2cccs2)s1)Nc1ccc2c(c1)OCCO2	none
Cc1ccc(OCc2nc(-c3ccccn3)no2)c(Br)c1	TEAD-YAP inh 39
Cn1c(Cc2ccccc2)nnc1SCC(=O)NCc1ccccc1	none
O=C1CCC(CCC(=O)N2CCC(Oc3cccnc3)CC2)(Cc2cccs2)N1 (stereo not given)	none
CC(Oc1ccccc1)C(=O)N1CCN(c2ccccc2)CC1 (stereo not given)	none
Cn1cnnc1-c1ccc(Nc2nccc(-c3cccc(Nc4ccccc4)c3)n2)cc1	none
CCc1ccc(C2=CC(c3cccc(OC)c3OC)n3ncnc3N2)cc1 (stereo not given)	none
Cc1ccccc1-c1ccc(N2CCN(C(=O)C3CCN(S(C)(=O)=O)CC3)CC2)nn1	none
O=C1c2ccccc2-c2onc3c(N4CCOCC4)cc(NCCN4CCCC4)c1c23	MITF inh 61
COc1cc(-c2cnc3ccc(NCc4cccs4)nn23)ccc1O	TEAD-YAP inh 40
CC(=O)c1c(C)oc2ccc(N(C(C)=O)S(=O)(=O)c3cccc4cccnc34)cc12	TEAD-YAP inh 52
O=C(CCl)NCCOc1ccccc1	TEAD-YAP inh 36
Nc1ccc(-c2nc3ccc(O)cc3[nH]2)cc1	TEAD-YAP inh 77
CC(C)(C)n1nc2c(c1NC(=O)c1cccc(F)c1)CSC2	none
